Source: PubChem BioAssay AID618 (Sanford-Burnham Center for Chemical Genomics, 2007)
The whole screen tested about 87,000 compounds, of which about 540 (0.62%) were called active. Where a call stands in place of a potency, no number is given. How the calls were made is not given here. Only a selection was taken, and actives are over-represented in it overall. Potency and affinity values are given separately.

Assay: inhibitors of MT1-MMP promoter transcription, cell-based, luciferase reporter, luminescence (AID 618);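 further: actives suppress MT1-MMP promoter-driven transcription so potencies describe inhibitors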
Details: MT1-MMP promoter luciferase reporter cells

SMILES	outcome
COc1ccc(OCc2nc3ccccc3[nH]2)cc1	inactive
COc1ccc(S(=O)(=O)n2c(CCN3CCOCC3)nc3ccccc32)cc1	inactive
Cn1c(=O)c2c(nc(N3CCN(Cc4ccccc4)CC3)n2CCSc2ncccn2)n(C)c1=O	inactive
Cc1ccc(NC(=O)CS(=O)CC(=O)N(c2ccc(C)cc2)C(C)C(=O)NC2CCCCC2)cc1 (stereo unspecified)	inactive
CCC(C)(C)n1nnnc1C(c1ccc2ncccc2c1)N1CCN2CCCC2C1 (stereo unspecified)	inactive
c1ccc2[nH]c(-c3ccnc4ccccc34)nc2c1	inactive
Cc1nc2ccc(-c3nc4ccccc4o3)cc2[nH]1	inactive
CCn1c(=NC(=O)CN2C(=O)CCC2=O)sc2c(C)cc(C)cc21	inactive
Cc1ccc2oc(Nc3nc(C)cc(C)n3)nc2c1	inactive
Cc1ccc(C(=O)Nc2cc(Cl)ccc2N2CCCCC2)s1	inactive
CS(=O)(=O)Nc1ccc(C(=O)Nc2ccc3c(c2)OCCO3)cc1	inactive
O=C(NCCc1ccc(Cl)cc1)c1nnc(Cc2ccc(Cl)cc2)o1	inactive
Clc1cc(Cl)c(OCc2nc(-c3ccccn3)no2)cc1Cl	inactive
CCOc1ccccc1C(=O)N1CCN(c2cccc(Cl)c2)CC1	active
COc1ccc(N2CCN(C(=O)CCNS(=O)(=O)c3cccs3)CC2)cc1	inactive
CCOC(=O)c1c(C)cc(=O)oc1C	inactive
Cc1cc(C(=O)NCCCN2CCOCC2)n(-c2ccccc2)n1	inactive
O=C(CC(Nc1ccc(Cl)cc1)C(=O)O)c1ccccc1 (stereo unspecified)	inactive
O=C(c1ccc(F)cc1)C(CN1CCOCC1)c1ccccc1 (stereo unspecified)	active
O=C(CCCOc1ccc(Cl)cc1Cl)N1CCN(c2ccccn2)CC1	inactive
CC(C)N(CCCNC(=O)CC1Oc2ccccc2NC1=O)Cc1ccccc1 (stereo unspecified)	inactive
CC1=NC(=O)C(N=Nc2ccccc2)N1c1ccccc1 (stereo unspecified)	inactive
CCCS(=O)(=O)C(=C1NCCO1)S(=O)(=O)CCC	inactive
Cc1nc2ccccc2nc1N1CCC(C)CC1	inactive
Cc1ccc(C(=O)N2CCN(c3cccc(Cl)c3)CC2)cc1C	inactive

SMILES	outcome
O=C(O)c1ccccc1COc1ccccc1Cl	inactive
COc1ccc(-c2cc(C(F)(F)F)nc(S(C)(=O)=O)n2)cc1OC	inactive
Cc1cc(C)n(CCO)c(=O)n1	inactive
Cc1ccc(-c2nc3cc(NS(=O)(=O)c4ccc(C)cc4)ccc3o2)cc1	inactive
O=c1cc(-c2ccccc2)[nH]c2ccccc12	inactive
O=c1c2ccccc2cnn1-c1ccc(Br)cc1	inactive
N#CCc1nc2n(n1)Cc1ccccc1-2	inactive
O=c1c2ccccc2cnn1-c1nc2ccccc2s1	active
CCc1ccc(-c2cn3nc(C)c(C)nc3n2)cc1	active
COc1cc(C2=NOC(C(=O)NCc3cccs3)C2)cc(OC)c1OC (stereo unspecified)	inactive
COc1ccc(N=C2NN=C(c3ccc4c(c3)OCCO4)CS2)cc1	inactive
O=C(NCC1COc2ccccc2O1)c1c[nH]c2ccc(S(=O)(=O)N3CCOCC3)cc2c1=O (stereo unspecified)	inactive
Oc1ccc(F)cc1-c1cc(-c2ccc3c(c2)OCCO3)n[nH]1	inactive
CCOc1ccc(C2c3c(oc4ccccc4c3=O)C(=O)N2CCCN2CCOCC2)cc1OCC (stereo unspecified)	inactive
CN(C)c1ccc(/C=N/n2ncc3ccccc32)cc1	active
Cc1ccccc1NS(=O)(=O)c1ccc(N2CCCC2=O)cc1	inactive
COc1cccc(-c2nnn(CCC(=O)O)n2)c1	inactive
CN1/C(=C\C(=O)c2ccco2)C(C)(C)c2ccccc21	inactive
CC(C)(C)NCC(O)COc1ccccc1C(=O)CCc1ccccc1 (stereo unspecified)	inactive
O=C(c1csc2c1CCCC2)N1CCN(c2ncccn2)CC1	inactive
CCCCCn1c(=O)[nH]c2cc(C(=O)N3CCN(CC)CC3)ccc2c1=O	inactive
CCOc1cc(/C=N/n2cnnc2)ccc1O	inactive
COc1ccc(N/N=C(\C=N\O)C(=O)c2ccc(OC)cc2)cc1	active
C=CCNc1nc(-c2ccccc2)nc(-n2ccnc2)n1	inactive
CCOC(=O)c1cc(C(=O)OCC)cc(-n2cc(O)c(C(=O)OCC)n2)c1	inactive

SMILES	outcome
C=CCNc1ncnc2c1cnn2-c1cccc(C)c1	inactive
O=C(CCl)Nc1cccc(-c2cnc3ccccc3n2)c1	active
COc1cccc(C(=O)Cn2c(NCCO)nc3ccccc32)c1	inactive
COC(=O)CSc1nnc(Cc2ccccc2)n1-c1ccc(C)cc1	inactive
c1ccc2c(c1)CCN(c1nc3cc4c(cc3s1)OCCO4)C2	active
O=C(Nc1ccc(CN2CCOCC2)cc1)c1cc2ccccc2o1	inactive
Nc1ccc2oc(-c3cc(Br)ccc3Cl)nc2c1	inactive
Cc1ccc(C(=O)NNC(=O)Cc2ccccc2)cc1	inactive
COc1ccccc1C(=O)Nc1nnc(-c2ccco2)s1	inactive
COc1ccc(S(=O)(=O)Cc2ccc(C(=O)N3CCN(c4ncccn4)CC3)o2)cc1	inactive
COCCn1c(CNc2ccc(F)cc2)nnc1SCC(=O)Nc1ccc(OC)cc1OC	inactive
CCNS(=O)(=O)c1ccc(NC(=O)Cc2ccc(F)cc2)cc1	inactive
CCOC(=O)Cc1csc(NC(=O)c2cc3c(s2)CCCC3)n1	inactive
CC1NC(=O)NC1CCCCC(=O)O (stereo unspecified)	inactive
CCOC(=O)c1sc(NC(=O)c2cncc(Br)c2)nc1C	inactive
CN(C(=O)c1ccco1)c1nc(CC(=O)Nc2ccccc2)cs1	inactive
CCCCn1nnc(NC(=O)c2ccc(-c3ccccc3)cc2)n1	inactive
CCc1nnc(NC(=O)CSc2nc3c(cc2C#N)CCC3)s1	inactive
COc1ccc2[nH]c3nc(SC(C)C)nnc3c2c1	active
CCn1c(C)nc2cc(S(=O)(=O)N3CCCC3)ccc21	inactive
O=C(C1CCCN(S(=O)(=O)c2cnc[nH]2)C1)N1CC(=O)N(CCc2ccccc2)C(=O)C1 (stereo unspecified)	inactive
N#CC1=C(N)C(C#N)(C#N)[C@H](c2ccoc2)[C@H]2CN(Cc3ccccc3)CC=C12	active
O=C(NC1=NCCS1)C1COc2ccccc2O1 (stereo unspecified)	active
COc1ccc(-c2ccc(-c3noc(-c4ccc(OC)c(OC)c4)n3)c(OC)n2)cc1	inactive
O=C(NCC1CCCCC1)C1CCN(C(=O)NC2CCCCC2)CC1	inactive

SMILES	outcome
COc1cccc(Oc2nnnn2-c2ccccc2)c1	inactive
Cc1ccc(OCC(=O)Nc2ccc(N3CCOCC3)cc2)cc1	inactive
COCCOC(=O)c1[nH]c2c(c1C)C(=O)CC(c1ccc(N(C)C)cc1)C2 (stereo unspecified)	inactive
O=C(CNC(=O)C1CCCCC1)NCCCO	inactive
Cc1cc(C)cc(-c2nc(-c3ccncc3)no2)c1	inactive
CCOC(=O)CSC1=C(C#N)C(c2ccc(C)s2)CC(=O)N1 (stereo unspecified)	active
Cc1nnc(NC2=NCCCCC2)o1	inactive
O=C(CNS(=O)(=O)c1ccccc1)NCc1ccccn1	inactive
CCCCn1c(SCC(=O)N2CCOCC2)nnc1-c1cccs1	inactive
Cc1ccc(S(=O)(=O)N(CC(=O)N2CCC(C(N)=O)CC2)Cc2ccc(F)cc2)cc1	inactive
Cc1nc2c(ccc3nc(NC(=O)c4ccc(S(=O)(=O)N(C)C)cc4)sc32)s1	inactive
O=C(Nc1ccc(N2CCOCC2)cc1)c1cnsn1	active
Clc1ccc(-c2nnc3n2CCCCC3)cc1	inactive
CCOC(=O)c1sc(Nc2ccc(C)cc2C)nc1C	inactive
Cc1ccc(C(=O)Nc2nc3ccccc3s2)s1	inactive
CCNC1=C(Cl)C(=O)c2ccccc2C1=O	inactive
Cc1ccc(C)c(NC(=O)CSc2nnc(-c3ccccc3)o2)c1	inactive
Cc1ccc(Cn2c(-n3nc(C)cc3C)nc3c2c(=O)[nH]c(=O)n3C)cc1	inactive
Cc1c(NC(=O)c2cnn3c2NC(c2ccc(Br)cc2)CC3C(F)(F)F)c(=O)n(-c2ccccc2)n1C (stereo unspecified)	inactive
Cc1nc2ccccc2c(=O)n1C1CCCCCC1	inactive
CCC(C)n1c(SC(C)C#N)nc2ccccc2c1=O (stereo unspecified)	inactive
O=c1[nH]c(=O)n([C@H]2C[C@H](O)[C@@H](CO)O2)cc1C(F)(F)F	inactive
Cc1cc(N/C=C/C(=O)c2ccc(Br)cc2)no1	inactive
CC(C)COC(=O)CNc1n[nH]c(=S)[nH]c1=O	inactive
CC(Oc1ccc(C(=O)NCCc2ccccc2)cc1)C(=O)O (stereo unspecified)	inactive

SMILES	outcome
CCOC(=O)c1[nH]c(C)c(C(=O)OCC(=O)N2CCc3ccccc32)c1C	inactive
Cn1nnnc1Sc1ncnc2scc(-c3ccc(F)cc3)c12	inactive
Cc1ccc(-c2nnc(-c3ccc(Br)cc3)o2)o1	inactive
CNC(=O)C1CCCN1S(=O)(=O)c1ccc(OC)cc1 (stereo unspecified)	inactive
COCCNC(=O)CN1c2ccccc2CC1C (stereo unspecified)	inactive
COc1cccc(-c2nc(-c3ccccc3)no2)c1	inactive
O=C(NCCCCCNC(=O)c1ccco1)c1ccco1	inactive
CCOc1ccc(N(CC(=O)NCC2CCCO2)S(=O)(=O)c2ccc(SC)cc2)cc1 (stereo unspecified)	inactive
CCC(C)C1C(C#N)=C(N)Oc2n[nH]c(-c3ccccc3)c21 (stereo unspecified)	inactive
CC(CNS(=O)(=O)c1cc(Cl)ccc1Cl)CN(C)C (stereo unspecified)	inactive
CN(CC(=O)N1CC(=O)N(CCc2ccccc2)C(=O)C1)S(=O)(=O)c1cccc2nsnc12	inactive
CCCNc1ncnc2c1cnn2-c1ccc(OC)cc1	inactive
Cc1cc2nnc(SCC(=O)N3C(C)CCCC3C)n2c(N)n1 (stereo unspecified)	inactive
CCOc1ccc(C2=Nn3c(nnc3-c3ccc(OC)cc3)SC2)cc1	inactive
CSCC[C@H](NC(=O)OC(C)(C)C)c1nnc(SCC(N)=O)o1	inactive
CC1=CC(C)(C)Nc2ccc(OC(=O)c3ccco3)cc21	active
COc1ccc(S(=O)(=O)Cc2ccc(C(=O)N3CCc4ccccc4C3)o2)cc1	inactive
CN1CCN(Cc2cc(COCc3ccccc3)c3cccnc3c2O)CC1	inactive
Cc1ccc(-n2nc3c(c2NC(=O)c2c(-c4ccccc4Cl)noc2C)CS(=O)(=O)C3)c(C)c1	inactive
CC(C)NC(=O)c1c2c(nc3ccccc13)CCCC2	inactive
CCN(CC(O)Cn1c2ccccc2c2ccccc21)S(=O)(=O)c1ccc(C)cc1 (stereo unspecified)	inactive
